This is a sample that favours compounds with a hit; in the whole collection about 3.2% have one here.
HDAC3 inh: HDAC3 deacetylase inhibitors, primary screen, biochemical, fluorescence, cell-free homogeneous; recombinant HDAC3, fluorogenic peptide/trypsin coupled; inhibition, % at 8.3 µM; 320,000 tested, 0.15% active; in the data active = inhibition above about 26%, passing the limit was not always enough
CHT allo act: CHT positive allosteric modulators, primary screen, cell-based, membrane potential dye, choline EC20; 310,000 tested, 0.49% active; B-score at 10 µM; High affinity choline transporter 1 (Homo sapiens), Q9GZV3; CHT-expressing cells; stronger effect = higher value; LV-AA mutant CHT in HEK293 cells;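 active = initial fluorescence not abnormally high and integrated response B-score, plate-corrected, over 3 SD above library mean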
CHT inh: inhibitors of human choline transporter CHT; High affinity choline transporter 1 (Homo sapiens), Q9GZV3; B-score at 10 µM; CHT-expressing cells, membrane potential dye, choline response; stronger effect = lower value; AID 488975, 2010; 310,000 tested, 0.86% active;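 active = B-score over 3 SD under the library average, and starting fluorescence ratio not unusually high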;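 also: choline stimulus applied at its EC90 after an EC20 pre-addition; B-score computed on integrated fluorescence ratio after choline addition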
TMEM16A act: TMEM16A chloride channel activators or potentiators, primary screen, cell-based, HTS; Anoctamin-1 (Mus musculus), Q8BHY3; HEK293 TMEM16A/YFP-H148Q/I152L, iodide quench fluorescence; stronger effect = lower value; B-score at 10 µM; 340,000 tested, 0.3% active; AID 623877, 2012;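 active = fluorescence-ratio B-score plate-corrected deviation score at least 3 library SD below zero, with starting fluorescence score within 5 deviations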;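 also: channel opened by trigger with iodide after compound preincubation; score built on the fluorescence ratio of max minus min over baseline; more negative score means more quench and so TMEM16A activation or potentiation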
Target sequence (Q8BHY3 whole entry, looked up): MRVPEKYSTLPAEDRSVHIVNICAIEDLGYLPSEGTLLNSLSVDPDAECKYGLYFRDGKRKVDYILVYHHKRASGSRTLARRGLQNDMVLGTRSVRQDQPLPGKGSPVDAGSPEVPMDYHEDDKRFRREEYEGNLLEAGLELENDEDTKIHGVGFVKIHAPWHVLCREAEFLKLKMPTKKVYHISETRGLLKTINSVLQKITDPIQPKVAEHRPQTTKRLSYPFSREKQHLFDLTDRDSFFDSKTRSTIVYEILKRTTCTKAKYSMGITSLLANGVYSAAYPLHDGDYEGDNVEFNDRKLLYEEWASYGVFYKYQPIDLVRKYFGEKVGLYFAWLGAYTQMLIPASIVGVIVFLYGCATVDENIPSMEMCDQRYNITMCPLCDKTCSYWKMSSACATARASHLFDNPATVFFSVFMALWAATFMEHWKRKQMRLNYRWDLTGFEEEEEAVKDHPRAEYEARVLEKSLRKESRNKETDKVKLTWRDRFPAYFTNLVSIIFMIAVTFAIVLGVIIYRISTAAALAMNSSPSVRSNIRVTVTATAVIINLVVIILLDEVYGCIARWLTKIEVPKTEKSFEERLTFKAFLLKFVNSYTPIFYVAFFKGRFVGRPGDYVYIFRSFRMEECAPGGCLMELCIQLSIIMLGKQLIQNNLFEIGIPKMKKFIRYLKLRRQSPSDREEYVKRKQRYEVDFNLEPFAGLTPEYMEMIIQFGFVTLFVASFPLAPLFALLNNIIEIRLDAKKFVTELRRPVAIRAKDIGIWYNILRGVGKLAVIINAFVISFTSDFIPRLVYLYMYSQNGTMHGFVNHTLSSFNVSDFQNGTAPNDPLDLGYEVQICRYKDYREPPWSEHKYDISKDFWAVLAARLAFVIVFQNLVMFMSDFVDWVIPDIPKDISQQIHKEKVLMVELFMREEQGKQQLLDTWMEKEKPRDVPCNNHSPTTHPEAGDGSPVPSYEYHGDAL
ANO1 block: TMEM16A chloride channel inhibitors, primary screen, cell-based, HTS; Anoctamin-1 (Mus musculus), Q8BHY3; HEK293 TMEM16A/YFP iodide influx fluorescence, ionomycin; normalized B-score (activity score, 25-100; higher = stronger inhibition) at 10 µM; 310,000 tested, 1.2% active; AID 588511, 2011;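 active = ratio plate-corrected score three or more library SD toward inhibition, starting fluorescence score within five deviations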;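 also: score derived from kinetic fluorescence span divided by baseline fluorescence per well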
PHOSPHO1 block: PubChem AID 1565; Phosphoethanolamine/phosphocholine phosphatase (Homo sapiens), Q8TCT1; recombinant PHOSPHO1, absorbance phosphatase assay; inhibition, % at 13.3 µM; 290,000 tested, 1.1% active; in the data active = inhibition above about 60%
TMEM16A reconf: TMEM16A chloride channel inhibitors, confirmation, cell-based, re-confirmation; HEK293 TMEM16A/YFP-H148Q, iodide quench fluorescence; ionomycin added to raise cell calcium; 2,300 tested, 39% active; inhibition, % at 10 µM; shares compounds with ANO1 block;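 active = mean duplicate percent inhibition, scaled so buffer wells are 0 and the reference blocker 100, over three buffer SD above buffer mean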
TMEM16A Ca cntr: calcium mobilization in TMEM16A/YFP HEK293 cells, confirmation, counter-screen for TMEM16A inhibitor project. Fluo4 calcium mobilization. calcium response (% of ionomycin), % at 10 µM. 2,300 tested, 2% active. shares compounds with ANO1 block;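 active = duplicate-averaged calcium signal over 20% of the ionomycin maximum, relative to buffer baseline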;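 also: each well's signal is peak minus trough fluorescence divided by its pre-addition baseline; 0% = buffer wells and 100% = ionomycin wells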
YFP-HEK293 quench: iodide YFP quench changes in parental YFP-HEK293, counter-screen for TMEM16A inhibitor project, cell-based; shares compounds with ANO1 block; ionomycin; YFP ratio F(max-min)/F0 at 10 µM; 2,300 tested, under 10 active; AID 652233, 2013;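 active = yellow fluorescent protein signal ratio exceeding the buffer control mean by over 5 SD of those controls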;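 also: ratio is mean of duplicate wells from kinetic YFP trace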
ClC-1 inh: ClC-1 chloride channel inhibition, selectivity assay for TMEM16A inhibitor project, cell-based, voltage-dependent ClC-1. shares compounds with ANO1 block. CHO ClC-1-YFP, iodide influx fluorescence quench; iodide control reads 0, buffer control 100. ratio percent, % at 10 µM. 2,300 tested, under 10 active. AID 652236, 2013;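 active = duplicate-mean ratio percent above the mean of iodide-only control wells, which defines zero, plus 5 of their SD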;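 also: higher percent means stronger block of ClC-1 iodide influx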
* marks the source's active call; other numbers are inactive results; i = inactive; ? = inconclusive; · = not tested or not shown.

SMILES	HDAC3 inh	CHT allo act	CHT inh	TMEM16A act	ANO1 block	PHOSPHO1 block	TMEM16A reconf	TMEM16A Ca cntr	YFP-HEK293 quench	ClC-1 inh
CCOc1cc(C(=S)N2CCOCC2)ccc1OC(=O)c1ccccc1	-8	i	i	i	i	14	·	·	·	·
Cc1csc2ncnc(N3CCN(C(=O)Nc4ccc(OC(F)(F)F)cc4)CC3)c12	4	i	i	i	100*	56	16%*	i	-1.5	-12
COc1cc(-c2nc(S(=O)(=O)c3ccccc3)c(N3CCOCC3)o2)cc(OC)c1OC	13	i	i	i	100*	0	i	i	-1	-7
Cc1ccc(CNC(=O)c2cccc(OCc3c(C)noc3C)c2)cc1	3	i	i	i	i	3	·	·	·	·
CCN(CC)S(=O)(=O)c1cccc(-c2nnc(SCc3nc4ccccc4s3)o2)c1	0	i	i	i	100*	-5	18%*	i	-0.91	0
CSc1ccc(CN(C)C(=O)COc2ccc(C(=O)c3ccccc3)cc2)cc1	1	i	i	i	100*	46	i	i	-1.3	-7
Cc1ccc(NC(=O)c2ccccc2F)c(NC(=O)c2ccccc2F)c1	-3	i	i	i	i	·	·	·	·	·
COc1ccccc1N1CCN(C(=O)COc2ccc(C)cc2Br)CC1	13	i	i	i	100*	6	i	22%*	-1	2
Cc1cccn2cc(-c3ccccc3)nc12	-9	i	i	i	i	8	·	·	·	·
CSc1nc2ccc(NS(=O)(=O)c3cccc(Cl)c3Cl)cc2s1	5	i	i	i	100*	4	62%*	i	-0.92	-16
CCOC(=O)CSC1=C(C#N)C(c2ccccc2F)C(C(C)=O)=C(C)N1 (centres undefined)	7	i	i	i	i	-92	·	·	·	·
CCC(C)N1C(=O)c2ccccc2C1C(=O)NC1CCCCCC1 (centres undefined)	-3	i	i	i	25*	27	i	i	-1.1	-17
Cc1c(C(C)NC(=O)Nc2ccc(F)cc2F)cnn1C (centres undefined)	-1	i	i	i	i	10	·	·	·	·
CCOC(=O)C(C)NC(=O)Cn1ncc2c(=O)oc3ccc(C)cc3c21 (centres undefined)	?	i	i	i	i	19	·	·	·	·
CCN(CC)S(=O)(=O)c1cccc(NC(=O)CNc2cccc(S(=O)(=O)N3CCCC3)c2)c1	7	i	i	i	25*	38	i	i	-1	-16
CCN(CC)S(=O)(=O)c1cccc(NC(=O)COC(=O)c2cccs2)c1	-1	i	i	i	25*	8	i	i	-0.95	-6
CCOc1ccc(OCc2ccc(C(=O)N3N=C(C(F)F)CC3(O)C(F)F)o2)cc1 (centres undefined)	14	i	i	i	25*	12	i	i	-1.1	-14

Source: PubChem (several laboratories)
